From PubChem
Hits are enriched below; roughly 21% of the tested compounds scored in any of these assays.
Pf growth 96h: inhibits malaria parasite growth, 96 h | P. falciparum luciferase reporter growth, 96 h | Potency, µM (titrated, usually from 28.7 µM), for inactives: top-dose activity change, negative = inhibition, actives largely listed as inhibitors | 6.9% of 320,000 active | AID 504834; active = well fitted inhibition curve with a large enough effect; inconclusive = small, poorly fitted or top-dose-only effect, or another doubt; inactive = no such curve, though single readings can be large or run the other way; note: potency is the fitted concentration of half-maximal effect; % is set by controls: 0 for no effect and ±100 for the full control effect
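96 h incubation, 37 C, 5% CO2, of luciferase-reporter P. falciparum-infected RBCs (2% hematocrit, 0.05% parasitemia final) with test compounds; endpoint luminescence.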
Shiga inhibitor: Shiga toxin inhibition | Vero cells, Shiga toxin protein synthesis inhibition reporter | inhibition, % at 38.7 µM | 9.2% of 290,000 active; in the data active = inhibition mostly above about 28%, no sharp cut-off; inactive = mostly below about 43%; note: 0% is about no effect
NS1 function inh: blocks influenza NS1 protein function; Potency, µM (highest dose often 46.1 µM), inactives show at the top dose activity, positive = more growth; 0.4% of 270,000 active; AID 2326; note: potency is the fitted concentration of half-maximal effect; actives are rising curves; nearly all actives have a fitted effect of over 50% in size
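Read-out: OD600 growth recovery of NS1-expressing budding yeast. Cells grown overnight at 30C in -URA glucose medium, washed, resuspended and diluted 1:100 in 2% galactose assay medium, pH 6.0. Same strain lacking NS1 served as positive control.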
Cycloheximide cs: counter-screen for Shiga toxin inhibitors: cycloheximide protein synthesis inhibition | cell reporter, cycloheximide protein synthesis inhibition counterscreen | max response, % | 12% of 300,000 active | AID 2314; in the data active = max response mostly above about 13%, no sharp cut-off; inactive = mostly below about 14%; note: read at 38.3 µM for the half of the compounds with a filed dose; 0% is about no effect
Pf growth 48h: inhibits P. falciparum growth in the first generation, 48 h. 5.9% of 310,000 active. P. falciparum luciferase growth in erythrocytes, 48 h. Potency, µM (highest dose often 28.7 µM), for the others: at the top dose activity change, negative = inhibition, most hits filed as inhibitors; active = well fitted inhibition curve with a large enough effect; inconclusive = small, poorly fitted or top-dose-only effect, or another doubt; inactive = no such curve, though single readings can be large or run the other way; note: potency is the fitted concentration of half-maximal effect; % is set by controls: 0 for no effect and ±100 for the full control effect
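Luciferase-expressing parasites in RBCs, 2% Hct / 0.1% parasitemia final; RPMI 1640 + 0.5% Albumax; 37 C, 5% CO2, one generation; luminescence read-out, lower signal = inhibition.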
SARS PLP yeast: blocks SARS-CoV papain-like protease in a yeast assay; S. cerevisiae expressing SARS-CoV PLpro, growth rescue; Potency, µM (titrated, usually from 32.9 µM), without a hit: top-dose activity, positive = growth rescue, hits mostly activators; 0.19% of 330,000 active; note: potency is the fitted concentration of half-maximal effect; 0% is about no effect; nearly all actives have a fitted effect of over 55% in size
* hit, by the source's call; ? = inconclusive; nt = no result shown; + = active, no number; [ ] = another dose, or the depositor's remark. Unless noted, calls come from the whole dose curve.

SMILES	Pf growth 96h	Shiga inhibitor	NS1 function inh	Cycloheximide cs	Pf growth 48h	SARS PLP yeast
Cc1ccc2c(c1)N(CC(=O)NCCCN1CC(C)CC(C)C1)C(=O)c1cccnc1O2 (configuration not stated)	60%	-8	0%	-2	-5%	-12%
OCc1ccccc1	6µM*	nt	nt	nt	5.4µM*	nt
O=C(Nc1ccccc1)Nc1ccc2ccccc2c1	141%	81*	-8%	52*	40%	-1%
COc1cccc(C2c3[nH]c4ccccc4c3C[C@H]3C(=O)N(c4ccccc4C(=O)N4CCC[C@H]4C(=O)O)C(=O)N23)c1 (some centres not stated)	?	-6	?	0	?	4%
Clc1ccc(CCC(Cn2ccnc2)Sc2c(Cl)cccc2Cl)cc1 (configuration not stated)	0.93µM*	nt	nt	nt	1.5µM*	nt
Cc1csc(N(C(=O)c2ccccc2F)c2ccccc2)n1	3%	-3	nt	11	-22%	0%
O=C(NCc1cccs1)c1ccccc1F	7%	12	5%	12*	9%	11%
COc1cccc(NC(=O)CNS(=O)(=O)c2ccc(Cl)cc2)c1	-18%	3	-6%	-1	-11%	20%
CCCCN=C1NN=C(c2cccc([N+](=O)[O-])c2)CS1	8%	84*	nt	24*	-14%	0%
Cc1ccc(NC(=O)Cc2ccccc2)c(C)c1	0%	17	-4%	17	17%	1%
Cc1cc(Cl)ccc1OCC(=O)NC1CCCC1	?	37	-81%	34*	nt	-8%
Cc1cc(NC(=O)c2ccc(C)c(C)c2)no1	?	nt	-32%	37*	0%	-4%
COC(c1ccc(Cl)cc1)(c1ccc(Cl)cc1)C(Oc1nc(C)cc(C)n1)C(=O)O (configuration not stated)	-27%	-4	29%	-3	41%	1%
Cc1cc(C)c2c(NC(=S)NC(=O)c3ccccc3)nn(C)c2n1	-3%	-16	nt	8	?	15%
CCOC(=O)c1c(N)n[nH]c1-c1ccc(OC)cc1	nt	-12	3%	2	-17%	-3%
CC(=O)Nc1ccc2sccc2c1	?	-5	nt	8	?	0%
CN(C)c1ccc(CC(=O)c2nc3ccccc3s2)cc1	3.3µM*	44*	3%	67*	?	8%
Cc1cccnc1CCNC(=O)CCc1nnc(-c2ccccc2)o1	4%	-5	6%	8	-6%	0%
Cc1ccc(-c2nc(Nc3cccc(C)c3)sc2CC(=O)O)cc1	-1%	55*	0%	27*	50%	-2%
Cc1ccc(C)c(NC(=O)CCCCCCCCCCC2COCCO2)c1 (configuration not stated)	13µM*	-14	6%	-8	-4%	11µM*
C[N+](C)(N)Cc1csc(-c2ccc(Cl)cc2)n1	nt	nt	-4%	nt	nt	nt
O=C(NNC(=O)C1CC=CCC1)c1ccccc1Br (configuration not stated)	?	17	14%	+	26%	-3%
CC1CCCCC1NC(=O)c1c(O)nc2ccccn2c1=O (configuration not stated)	5.2µM*	nt	nt	nt	5.2µM*	-1%
Cc1ccc2nc(-c3ccc(NC(=O)CN4C(=O)NC(C)(c5ccc(OC(F)F)cc5)C4=O)cc3)sc2c1 (configuration not stated)	107%	99*	4%	30*	198%	22%
CC(=O)c1cccc(CN2CCN(CC(C)C)C(CCO)C2)c1 (configuration not stated)	-7%	-17	-4%	-3	-17%	-1%
SMILES	Pf growth 96h	Shiga inhibitor	NS1 function inh	Cycloheximide cs	Pf growth 48h	SARS PLP yeast
COc1ccc(NC(=O)N2CCN(C(=O)C(Cc3ccc(F)cc3)NC(C)=O)CC2)cc1 (configuration not stated)	27%	35	0%	9.7*	4%	-1%
COCCn1c(CN2CCN(C(c3ccccc3)c3ccccc3)CC2)nc2c1c(=O)n(C)c(=O)n2C	28%	-4	0%	2	2.6µM*	2%
COc1ccc2c(-c3ccccc3)cc(SC(C)C(N)=O)nc2c1 (configuration not stated)	?	-9	nt	-2	10µM*	-2%
O=C(C[n+]1ccccc1)Nc1nc2ccccc2s1	-11%	29	-1%	21*	18%	3%
COc1ccc(C)cc1NC(=O)CN1CCN(S(=O)(=O)c2ccc3ccccc3c2)CC1	12µM*	nt	nt	nt	?	-5%
COc1ccc(Nc2nc(N3CCOCC3)nc(N3CCOCC3)n2)c(OC)c1	-17%	nt	14%	1	?	5%
CS[C@@H]1SC[C@H]2C(=O)N(C)C(C(C)C)C(=O)OC[C@@H](NC(=O)c3cnc4ccccc4n3)C(=O)N[C@@H](C)C(=O)N(C)[C@H]1C(=O)N(C)C(C(C)C)C(=O)OC[C@@H](NC(=O)c1cnc3ccccc3n1)C(=O)N[C@@H](C)C(=O)N2C (some centres not stated)	nt	-3	nt	-11	nt	nt
O=C(O)c1cc(-c2ccc(Cl)s2)nc2ccccc12	27%	54*	nt	14	3%	-3%
CSc1nc(=S)n(-c2ccc([N+](=O)[O-])cc2)c(C)c1C(C)=O	?	-2	19%	5	1%	9%
O=C(COC(=O)CNC(=O)c1ccccc1)Nc1ccc(S(=O)(=O)N2CCOCC2)cc1	0%	-11	nt	-8	2%	0%
CCCOc1ccc(C(=O)Nc2ccc(S(=O)(=O)NC3=NCCCCC3)cc2)cc1	10µM*	nt	nt	nt	5.9µM*	7%
N#Cc1ccc(CN2CCN(C(=O)c3ccc(S(=O)(=O)NCc4ccco4)cc3)CC2)cc1	3.7µM*	nt	nt	nt	?	2%
COc1ccc(Br)c(C(=O)Nc2nc3ccccc3[nH]2)c1	127%	69*	?	54*	83%	5%
Cc1nc(NC2=NCN(CCCN3CCOCC3)CN2)nc2c(C)cccc12	-6%	6	4%	-2	2.3µM*	3%
CN(C)c1ccc(/C=C2\CCC/C(=C\c3ccccc3)C2=O)cc1	?	22	5%	16	?	-29%
CCN(CC)S(=O)(=O)c1ccc(O)c(NS(=O)(=O)c2ccccc2F)c1	23%	-5	3%	1	16%	-8%
CSc1sc(C(=O)N2CCCCC2)c(-c2cccs2)c1C#N	3%	3	-7%	0	-2%	0%
CCOc1ccc(CC(=O)N2N=C(C)CC2(O)C(F)(F)F)cc1 (configuration not stated)	-7%	-3	-2%	-3	7%	9%
C[C@]12CC[C@@H]3c4ccc(OC(=O)c5ccccc5)cc4CC[C@H]3[C@@H]1CC[C@@H]2O	8.3µM*	25	-2%	5	?	-6%
CCS(=O)(=O)c1nc(S(=O)(=O)c2ccc(Cl)cc2)c(N2CCOCC2)s1	-13%	7	-1%	-1	?	0%
O=C1/C(=C/c2ccccc2)CCCc2ccccc21	26%	96*	-16%	63*	7%	-8%
COc1cccc(OC)c1C(=O)Nc1ccc(CN2CCCCC2)cc1	?	-8	2%	-1	-2%	2%
O=C(CCNS(=O)(=O)c1ccc2c(c1)CCC(=O)N2)Nc1ccc2c(c1)OCCO2	?	56*	0%	29*	31%	-4%
CCN(c1ccccc1)S(=O)(=O)c1ccc(OC)c(NC(=O)COc2ccc(C(C)=O)cc2)c1	-16%	nt	nt	nt	20%	-5%
O=[N+]([O-])c1ncccc1OCc1ccc(-c2ccccc2)cc1	3%	41	-3%	19*	-2%	1%
Cc1nn(C)cc1C(=O)Nc1cc(Oc2ccc(Cl)cc2)cc([N+](=O)[O-])c1	nt	-15	-3%	-3	?	-4%
